# LMP1 NFkB inh = inhibitors of Epstein-Barr LMP1-induced NF-kappaB reporter; LMP1-induced NF-kappaB luciferase reporter cells, luminescence; inhibition, % at 12.5 µM; actives 0.69% (n = 350,000); AID 504558; in the data active = inhibition above about 41%; inconclusive = no clear call, values can overlap the other calls
# MITF TRPM1 inh = MITF TRPM1 promoter inhibition in SK-MEL-5 cells | actives 0.83% (n = 330,000) | SK-MEL-5 TRPM1 promoter luciferase, 24 h | inhibition, % at 12.5 µM;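 active = mean inhibition across replicates of 60% or more, whatever share of single replicates reaches that level; inconclusive = some that reach 60%, reason not given; inactive = mean inhibition across replicates below 60%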
# LGR2 antag = Drosophila LGR2 receptor signaling inhibition. AID 720647. HEK293 LGR2, CRE-luciferase, bursicon-stimulated, 4 h. actives 0.35% (n = 380,000). inhibition, % at 9.99 µM;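 active = drop in luminescence signal, shown as inhibition above about 50% in the replicate tests, limit read from the data, passing the limit was not always enough; inconclusive = probably only some replicates passing the limit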;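 also: agonist challenge used bursicon conditioned medium at about half maximal strength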
# EWS-Fli inh = EWS/Fli transcriptional activity inhibition | actives 0.67% (n = 350,000) | A673 NR0B1-luciferase reporter, viability-normalised | AID 651661 | inhibition, % at 12.6 µM;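 active = mean inhibition of at least 50% after viability correction, with every replicate also passing that limit; inconclusive = mean reaches 50% but only one of two replicates passes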;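 also: firefly luciferase signal divided by Alamar Blue viability fluorescence both relative to DMSO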
# PAX8 inh HTS = lowers PAX8-driven luciferase in RMG-I cells; RMG-I TPO-luciferase reporter, SteadyGlo, 24 h; inhibition, % at 12.6 µM; actives 1.2% (n = 360,000);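 active = mean replicate inhibition at least 60% with every replicate also reaching 60%; inconclusive = only one of the two criteria is met; inactive = mean below 60% and not all replicates reaching 60%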;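 also: luciferase light reporting Pax8 driven TPO promoter activity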
# Shn3 inh set2 = inhibitors of Schnurri-3 3'UTR reporter in osteoblasts. Clone20 osteoblast Shn3 3'UTR firefly luciferase, 24 h. inhibition, % at 12.5 µM. actives 0.52% (n = 360,000);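 active = mean inhibition of at least 75% with every replicate also reaching 75%; inconclusive = mean inhibition at least 75% but some replicate below; inactive = mean inhibition below 75%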
# Hits are given with their value; . = inactive; ? = inconclusive; / = no result given; + = active, no number; ! = not confirmed by another sample. In the library only some 2.2% were active in any assay of this set; here they are far more common.
SMILES,LMP1 NFkB inh,MITF TRPM1 inh,LGR2 antag,EWS-Fli inh,PAX8 inh HTS,Shn3 inh set2
CCN(CC)CCCNC(=S)N1CCN(c2nc(-c3ccc(F)cc3)cs2)CC1,.,.,.,61.1,.,.
Cc1cc(C(=O)COC(=O)c2cc(O)c3ccccc3c2O)c(C)n1CC1CCCO1 (configuration not stated),.,?,/,/,/,.
CCOC(=O)NCc1ccccc1,84.2,.,/,/,/,.
O=C(c1cnn2c(C(F)(F)F)cc(-c3ccccc3)nc12)N1CCCCC1c1cccnc1 (configuration not stated),.,.,.,.,.,.
O=C(c1cnccn1)N1CC(=O)N2[C@H](CO)[C@@H](c3ccc(-c4cccc(F)c4)cc3)[C@@H]2C1,/,/,.,.,.,/
O=c1[nH]cnc2ncc(-c3ccc(O)cc3)nc12,.,.,.,.,69,.
O=C1C=C(Nc2cccc3cccnc23)c2ccccc2C1=O,.,80,.,.,.,.
CO[C@@H]1CN(C)C(=O)c2cc(NC(=O)Nc3cc(F)ccc3F)ccc2OC[C@H](C)N(C(=O)c2ccccn2)C[C@H]1C,/,/,.,.,.,/
O=C(Nc1cccc(O)c1)c1cccc(C(=O)Nc2cccc(O)c2)c1,.,.,.,.,.,.
C[C@@H]1CN([C@@H](C)CO)C(=O)Cc2cc(NC(=O)NC3CCCCC3)ccc2O[C@@H]1CN(C)Cc1ccc(-c2ccccc2)cc1,/,/,.,.,101.8,/
Cc1ccc(C)c(CSC2=NCCN2C(=O)Cc2ccc([N+](=O)[O-])cc2)c1,.,.,.,.,95,.
COc1cc2nc(N(CCCN(C)C)C(=O)c3ccc(S(=O)(=O)N4CCc5ccccc54)cc3)sc2cc1OC,.,.,.,.,.,.
CC(C)c1ccc(Nc2c([N+](=O)[O-])c(=O)n(C)c3ccccc23)cc1,.,.,/,.,.,/
COc1ccccc1NC(=O)NCc1ccco1,.,.,.,.,.,.
O=C(c1ccc(S(=O)(=O)N2CCCCC2)cc1)N1CCN(CCN2C(=O)c3cccc4cccc(c34)C2=O)CC1,.,.,77,.,.,.
Cc1cc(C(=O)COC(=O)c2ccccc2Br)c(C)n1CC1CCCO1 (configuration not stated),75.5,75.6,91.9,.,.,?
Cc1nc2ccccc2c2c1CC(C(C)(Cl)Br)O2 (configuration not stated),.,.,.,.,.,90
CNC[C@@H]1Oc2ncc(-c3ccc(OC)cc3)cc2C(=O)N([C@H](C)CO)C[C@@H]1C,/,/,.,.,.,/
COc1ccc(CC2C(=O)NC(C)C(=O)N(C)C3Cc4ccc(cc4)Oc4cc(ccc4O)CC(C(=O)NC(C)C(=O)NC(C)C(=O)N2C)N(C)C3=O)cc1 (configuration not stated),82,98,103,66,110,95
O=C(NC1CCCc2ccccc21)C1CCN(S(=O)(=O)c2cccc(C(F)(F)F)c2)CC1 (configuration not stated),.,.,.,.,70,.
COc1ccc2c3c([nH]c2c1)[C@H](CO)N(C(=O)c1cccnc1)CC31CN(Cc2ccccc2)C1,/,/,.,.,/,/
C[C@@H]1CCCCO[C@H](CN(C)Cc2ccc(C(=O)O)cc2)[C@H](C)CN([C@H](C)CO)C(=O)c2cc(NC(=O)Nc3ccc(C(F)(F)F)cc3)ccc2O1,/,/,.,.,.,/
Cc1ccccc1N(C(=O)c1snc(C(N)=O)c1N)C(C(=O)NC1CCCCC1)c1ccc(O)cc1 (configuration not stated),40.8,.,.,.,.,.
CCC(C)NCC(=O)Nc1ccc(-c2nc3cc(NC(=O)CNC(C)CC)ccc3o2)cc1 (configuration not stated),.,84.0,.,/,/,.
C[C@H]1CN([C@@H](C)CO)S(=O)(=O)c2ccc(-c3cccc(C(=O)N(C)C)c3)cc2O[C@H]1CN(C)C,/,/,.,.,.,/
SMILES,LMP1 NFkB inh,MITF TRPM1 inh,LGR2 antag,EWS-Fli inh,PAX8 inh HTS,Shn3 inh set2
O=C(NCc1nc2ccccc2[nH]1)C1=C[C@@H](c2ccc(Br)cc2)C[C@@H](OCc2ccc(CO)cc2)O1,.,.,.,.,85!,.
COc1cc(NC(=O)NCc2ccco2)ccc1-c1ccc(NC(=O)NCc2ccco2)cc1OC,.,?,.,.,67,83
COc1ccc(NC(=O)/C(Cl)=C(/Cl)S(=O)(=O)Cc2ccccc2)cn1,90,94,/,/,/,97
C[C@@H]1CN([C@@H](C)CO)S(=O)(=O)c2ccc(C#CC3CC3)cc2O[C@@H]1CN(C)C(=O)c1cccnc1,/,/,.,.,/,/
C/C=C/c1ccc([C@@H]2[C@@H](CO)N(C(=O)CC)[C@H]2CN(C)S(C)(=O)=O)cc1,/,/,.,.,.,/
CCN=C1S/C(=C\c2cn(CC(=O)NCc3ccco3)c3ccccc23)C(=O)N1CC,.,.,.,.,78.3,.
NC(=O)c1ccsc1NC(=O)CCS(=O)(=O)c1ccc(Cl)cc1,.,.,.,.,65,.
CCCCCn1c(=N)n(CC(O)COc2ccccc2OC)c2ccccc21 (configuration not stated),.,.,.,.,.,86.3!
O=C(NCc1cc(C(F)(F)F)ccc1Cl)c1cccc2c1C(=O)c1ccc(N3CCC(N4CCCCC4)CC3)cc1S2(=O)=O,.,/,+,.,94,.
CN(Cc1ccc(OCC(O)CN2CCCCC2)cc1)Cc1ccnc2ccccc12 (configuration not stated),.,.,.,.,.,87
Cc1cc(C)c2nc(N3CCC(C(=O)NCCCN4CCCCC4)CC3)sc2c1,.,69,/,/,.,.
CC(=O)Nc1nnc(SCC(=O)N2CCc3ccccc32)s1,.,.,.,.,.,.
CCOC(=O)N1CCN(c2c(NCc3cccs3)c(=O)c2=O)CC1,.,.,.,.,.,.
COC(=O)c1ccc2nc(NC(=O)C3CCCCC3)sc2c1,.,.,.,.,.,.
Clc1ccc(-c2cn3nc4c(nc3n2)CCCC4)cc1,50,.,/,/,/,.
CCN(CC)CCNc1ccc(C)c2sc3ccc(O)cc3c(=O)c12,.,84.5,.,.,.,.
COc1ccc(C(=O)/C=C2/C(=O)Nc3ccccc32)c(OC)c1,.,.,?,59,.,.
CN1c2ccc(-c3ccccc3)cc2[C@H]2[C@H](CCN2C(=O)Cc2cccnc2)[C@@H]1CO,/,/,.,.,.,/
